# Reference: article PMC6522510 (Nature Communications, 2019)
# Tests used:
# Details in all cases: 72 h, relative to cycloheximide control, log10 luminescence
# CHRF288-11 = tested on: CHRF288-11
# CMK = tested on: CMK
# CMS = tested on: CMS
# M07e = tested on: M07e
# ML-2 = tested on: ML-2
# MOLM-13 = tested on: MOLM-13
# MV4-11 = tested on: MV4-11
# U937 = tested on: U937
smiles,measurement,setting,value
"C[C@]12CC[C@@H]3c4ccc(OC(=O)N(CCCl)CCCl)cc4CC[C@H]3[C@@H]1CC[C@@H]2OP(=O)(O)O [SJ000518944-1, ES[…] SODIUM]",CHRF288-11 %inh,CHRF288-11,1.087%
same,CMK %inh,CMK,-3.517%
same,CMS %inh,CMS,-0.5738%
same,M07e %inh,M07e,1.122%
same,ML-2 %inh,ML-2,0.1396%
same,MOLM-13 %inh,MOLM-13,1.341%
same,MV4-11 %inh,MV4-11,2.919%
same,U937 %inh,U937,-1.233%
